Laboratory results as given in publication PMC7862700, “An all-to-all approach to the identification of sequence-specific readers for epigenetic DNA modifications on cytosine”.

How the values were obtained:
Assay in all cases: DAPPL (digital affinity profiling via proximity ligation, sequencing); 10 mM Tris-HCl pH 7.5, 50 mM NaCl, 1 mM DTT, 4% glycerol, room temperature, 30 min; GST-TFs on glutathione beads, 16-mer random dsDNA library, 0.1% formaldehyde crosslink after washing; high values mean tight binding
Settings in all cases: protein: recombinant; tags: N-terminal GST; dsDNA, one strand shown
[1] = biological target: T1, FLI1 (Homo sapiens, UniProt Q01543 1-452)
T1 sequence: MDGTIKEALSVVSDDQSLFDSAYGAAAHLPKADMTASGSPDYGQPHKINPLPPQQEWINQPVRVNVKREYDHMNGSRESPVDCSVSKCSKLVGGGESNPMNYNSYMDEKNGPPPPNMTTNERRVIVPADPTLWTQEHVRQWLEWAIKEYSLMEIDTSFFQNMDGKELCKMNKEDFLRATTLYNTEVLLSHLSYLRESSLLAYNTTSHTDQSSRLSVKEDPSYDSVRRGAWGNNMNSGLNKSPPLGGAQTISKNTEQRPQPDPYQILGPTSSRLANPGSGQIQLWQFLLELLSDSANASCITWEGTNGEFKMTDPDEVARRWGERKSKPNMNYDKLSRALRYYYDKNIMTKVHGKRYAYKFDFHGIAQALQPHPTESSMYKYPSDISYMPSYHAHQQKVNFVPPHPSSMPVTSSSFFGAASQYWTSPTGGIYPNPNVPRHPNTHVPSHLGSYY
Summary of the method: (§1)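 Binding signal is defined as a hexamer's read frequency for one factor over its frequency for the tag-only sample. To obtain reads, GST-fused human transcription factors were expressed in yeast, captured on glutathione beads, barcoded with DNA and pooled with that sample. Pools met 200 nmole of a 16-mer random double-stranded DNA library in Tris/NaCl/DTT/glycerol buffer for 30 min at room temperature before washing, 0.1% formaldehyde crosslinking, proximity ligation (BsaI/T4 ligase, 1 h, 37 °C), PCR and Illumina NextSeq500 sequencing.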

[2] = biological target: T2, ELK1 (Homo sapiens, UniProt P19419 1-428)
T2 sequence: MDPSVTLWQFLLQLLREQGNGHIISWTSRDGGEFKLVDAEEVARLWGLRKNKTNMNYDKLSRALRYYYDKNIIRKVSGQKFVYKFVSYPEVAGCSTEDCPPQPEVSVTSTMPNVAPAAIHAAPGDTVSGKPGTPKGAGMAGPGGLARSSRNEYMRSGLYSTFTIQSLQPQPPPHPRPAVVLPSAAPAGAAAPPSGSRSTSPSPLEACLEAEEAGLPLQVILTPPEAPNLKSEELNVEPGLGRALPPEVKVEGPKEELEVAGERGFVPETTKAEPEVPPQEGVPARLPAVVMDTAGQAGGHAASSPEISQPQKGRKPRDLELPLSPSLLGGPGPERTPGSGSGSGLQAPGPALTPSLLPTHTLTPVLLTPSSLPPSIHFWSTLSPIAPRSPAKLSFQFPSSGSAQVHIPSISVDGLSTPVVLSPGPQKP
Summary of the method: as §1

[3] = biological target: T3, GABPA (Homo sapiens, UniProt Q06546 1-454)
T3 sequence: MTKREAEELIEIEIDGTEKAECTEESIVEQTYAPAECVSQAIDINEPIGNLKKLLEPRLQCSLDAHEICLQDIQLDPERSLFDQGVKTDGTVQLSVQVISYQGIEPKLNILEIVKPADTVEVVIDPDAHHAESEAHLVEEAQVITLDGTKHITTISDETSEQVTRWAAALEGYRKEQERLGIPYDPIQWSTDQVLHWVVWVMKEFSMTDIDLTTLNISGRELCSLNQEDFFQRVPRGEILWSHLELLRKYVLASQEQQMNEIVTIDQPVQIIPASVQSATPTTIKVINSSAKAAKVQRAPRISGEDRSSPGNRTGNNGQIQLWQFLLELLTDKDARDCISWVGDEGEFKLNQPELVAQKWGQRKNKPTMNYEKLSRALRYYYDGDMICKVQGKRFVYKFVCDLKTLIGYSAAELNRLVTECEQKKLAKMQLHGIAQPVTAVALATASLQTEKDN
Summary of the method: as §1

[4] = biological target: T4, ERG (Homo sapiens, UniProt P11308 1-479)
T4 sequence: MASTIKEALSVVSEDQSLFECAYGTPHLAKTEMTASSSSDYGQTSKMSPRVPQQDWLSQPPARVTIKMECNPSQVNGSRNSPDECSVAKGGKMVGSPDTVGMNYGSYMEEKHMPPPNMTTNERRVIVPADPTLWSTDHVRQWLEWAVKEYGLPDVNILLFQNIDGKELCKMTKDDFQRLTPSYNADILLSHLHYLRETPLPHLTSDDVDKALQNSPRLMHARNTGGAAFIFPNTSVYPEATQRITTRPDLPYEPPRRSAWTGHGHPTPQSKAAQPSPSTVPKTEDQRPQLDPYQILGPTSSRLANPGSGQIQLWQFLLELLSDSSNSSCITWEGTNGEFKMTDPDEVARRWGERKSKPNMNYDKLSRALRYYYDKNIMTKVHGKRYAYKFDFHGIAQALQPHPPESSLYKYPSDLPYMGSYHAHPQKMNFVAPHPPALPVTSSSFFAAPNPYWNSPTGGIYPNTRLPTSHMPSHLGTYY
Summary of the method: as §1

[5] = biological target: ELF1 (Homo sapiens, UniProt P32519 1-619)
Summary of the method: as §1

[6] = biological target: T5, EHF (Homo sapiens, UniProt Q9NZC4 1-300)
T5 sequence: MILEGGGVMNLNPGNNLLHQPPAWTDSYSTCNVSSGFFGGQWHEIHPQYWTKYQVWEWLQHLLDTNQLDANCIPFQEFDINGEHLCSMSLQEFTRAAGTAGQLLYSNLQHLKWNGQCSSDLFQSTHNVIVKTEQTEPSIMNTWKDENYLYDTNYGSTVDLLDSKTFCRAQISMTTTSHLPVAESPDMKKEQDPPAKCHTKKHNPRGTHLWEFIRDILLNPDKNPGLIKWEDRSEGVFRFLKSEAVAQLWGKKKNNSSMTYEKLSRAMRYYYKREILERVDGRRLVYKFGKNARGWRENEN
Summary of the method: as §1

[7] = biological target: SPI1 (Homo sapiens, UniProt P17947 1-270)
Summary of the method: as §1

[8] = biological target: SPIB (Homo sapiens, UniProt Q01892 1-262)
Summary of the method: as §1

[9] = biological target: T6, ELK3 (Homo sapiens, UniProt P41970 1-407)
T6 sequence: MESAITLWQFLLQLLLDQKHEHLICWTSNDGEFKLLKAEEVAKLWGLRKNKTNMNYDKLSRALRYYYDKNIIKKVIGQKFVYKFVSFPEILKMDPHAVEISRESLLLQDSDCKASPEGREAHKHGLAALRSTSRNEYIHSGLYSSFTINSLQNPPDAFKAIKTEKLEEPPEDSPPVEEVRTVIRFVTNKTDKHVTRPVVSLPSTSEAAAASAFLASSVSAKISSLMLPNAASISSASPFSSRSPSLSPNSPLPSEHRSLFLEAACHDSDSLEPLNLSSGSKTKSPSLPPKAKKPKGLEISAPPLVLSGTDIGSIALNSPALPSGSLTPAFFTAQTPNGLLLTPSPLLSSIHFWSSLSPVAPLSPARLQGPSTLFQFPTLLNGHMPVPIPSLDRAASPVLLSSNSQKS
Summary of the method: as §1

SPIB, sequence (Q01892 whole entry): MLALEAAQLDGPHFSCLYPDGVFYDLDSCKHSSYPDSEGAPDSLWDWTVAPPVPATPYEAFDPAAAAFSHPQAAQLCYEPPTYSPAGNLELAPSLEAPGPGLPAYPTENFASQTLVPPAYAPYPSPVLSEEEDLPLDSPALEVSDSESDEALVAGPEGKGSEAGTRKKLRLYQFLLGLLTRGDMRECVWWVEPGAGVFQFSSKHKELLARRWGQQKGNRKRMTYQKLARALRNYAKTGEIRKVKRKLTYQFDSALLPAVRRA
ELF1, sequence (P32519 whole entry): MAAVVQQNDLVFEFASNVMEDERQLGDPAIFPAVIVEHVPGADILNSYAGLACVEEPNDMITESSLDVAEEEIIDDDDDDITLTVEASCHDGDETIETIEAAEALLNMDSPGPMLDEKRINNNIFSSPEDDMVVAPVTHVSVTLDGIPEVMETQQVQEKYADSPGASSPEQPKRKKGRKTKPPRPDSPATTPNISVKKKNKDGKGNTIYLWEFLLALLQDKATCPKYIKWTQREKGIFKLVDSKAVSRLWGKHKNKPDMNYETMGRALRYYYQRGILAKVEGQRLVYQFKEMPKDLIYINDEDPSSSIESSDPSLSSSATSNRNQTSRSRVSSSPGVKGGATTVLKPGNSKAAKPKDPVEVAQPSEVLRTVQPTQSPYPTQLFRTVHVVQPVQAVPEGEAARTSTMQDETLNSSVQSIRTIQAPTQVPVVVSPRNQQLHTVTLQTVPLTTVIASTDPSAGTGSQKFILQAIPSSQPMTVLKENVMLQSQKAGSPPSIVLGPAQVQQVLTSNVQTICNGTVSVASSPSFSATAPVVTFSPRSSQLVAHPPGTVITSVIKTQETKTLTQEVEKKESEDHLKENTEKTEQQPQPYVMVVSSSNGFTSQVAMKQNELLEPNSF

ACTCTC
binding signal [1]: 1.5 fold enrichment (6-mer frequency, TF over GST control) | binding signal [2]: 1.59 fold enrichment (6-mer frequency, TF over GST control) | binding signal [3]: 1.41 fold enrichment (6-mer frequency, TF over GST control) | binding signal [4]: 1.47 fold enrichment (6-mer frequency, TF over GST control) | binding signal [5]: 1.55 fold enrichment (6-mer frequency, TF over GST control) | binding signal [6]: 1.47 fold enrichment (6-mer frequency, TF over GST control) | binding signal [7]: 1.49 fold enrichment (6-mer frequency, TF over GST control) | binding signal [8]: 1.47 fold enrichment (6-mer frequency, TF over GST control) | binding signal [9]: 1.44 fold enrichment (6-mer frequency, TF over GST control)
